From PubChem BioAssay AID504546 (Broad Institute, 2011) come the findings set out here.

The structures appear in SMILES notation. Records with an inconclusive call do not appear. The source made the active and inactive calls.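 The calls were made as follows: active = every repeat run fits a falling-signal curve with half-maximal potency within ten times top tested dose; inconclusive = runs disagree, or flat moderate drop, or poor fit; inactive = every run inactive, including signal moving upward.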

This assay is described as follows: inhibition of ADP-Glo detection reagents, dose response, artefact control for CDK5 inhibitor project, biochemical, luminescence, cherry-picked samples, set 2 (AID 504546). The following applies: ADP-Glo detection reagent counter screen, 5 uM ADP; series mostly up to 30 µM. A general note: ADP-Glo first removes unused ATP, then detects ADP through luciferase.
Consider `N#Cc1cn(C2OC(CO)C(O)C2O)c2ncnc(N)c12` (stereo not drawn), for which the result was inactive.
Take `COc1cc2c(ccc3c4cc(OC)c(OC)cc4c[n+](C)c23)cc1O`: the result was inactive.
For `NC(=O)c1c(Br)n(C2OC(CO)C(O)C2O)c2ncnc(N)c12` (stereo not drawn), the result was inactive.
The entry for `Nc1ccc(CC2=NCCN2)cc1` is “inactive”; for `N#Cc1c(Br)n(C2OC(CO)C(O)C2O)c2ncnc(N)c12` (stereo not drawn) it is “inactive”.
The entry for `O=C1Nc2ccccc2/C1=C/c1cnc[nH]1` is “inactive”.
With `NC(=O)c1cn(C2OC(CO)C(O)C2O)c2ncnc(N)c12` (stereo not drawn) the entry was “inactive”.
Consider `Nc1ncnc2c1ccn2[C@@H]1O[C@H](CO)[C@@H](O)[C@H]1O`, for which the molecule was classed as inactive.
